Reference: PubChem BioAssay (NCI)
About 79,000 compounds went through this panel and 15% of them were active in at least one assay; those are over-represented in the sample as a whole. A number with no mark means an inactive call. The source made the active and inactive calls. Cut-off read from the data, not from the text of the source: active = growth inhibition above about 70%; inactive = the rest.

How the values were obtained:
[1] = NCI Yeast Anticancer Drug Screen. Data for the rad50 strain (AID 155);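 note: 0% = growth of vehicle-only cultures of the same strain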; conditions: S. cerevisiae rad50 strain growth inhibition; at 50.0 µM; hits give high values
Summary of the method: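 Cells are treated with compound, grown, and their growth is then scored against vehicle-only cultures of the same repair-deficient yeast strain.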

[2] = NCI Yeast Anticancer Drug Screen. Data for the mec2-1 strain (AID 157); conditions: S. cerevisiae mec2-1 strain, at 50.0 µM, hits give high values
Summary of the method: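 Test agents were screened against the mec2-1 yeast strain, with defined DNA repair or cell cycle alteration. Growth was scored as inhibition against vehicle-only controls.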

[3] = NCI Yeast Anticancer Drug Screen. Data for the sgs1 mgt1 strain (AID 161);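 note: 0% = growth of cultures given vehicle only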; conditions: S. cerevisiae sgs1 mgt1 strain, at 50.0 µM, hits give high values
Summary of the method: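 Genetically altered yeast, compound exposure, growth inhibition relative to vehicle.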

[4] = NCI Yeast Anticancer Drug Screen. Data for the cln2 rad14 strain (AID 165);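 note: 0% = growth equal to vehicle treated cultures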; conditions: S. cerevisiae cln2 rad14 strain, at 50.0 µM, hits give high values
Summary of the method: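 Growth of compound-exposed yeast (cln2 rad14 genotype) measured and expressed as inhibition relative to vehicle.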

[5] = NCI Yeast Anticancer Drug Screen. Data for the bub3 strain (AID 167); conditions: S. cerevisiae bub3 mutant strain, at 50.0 µM, hits give high values
Summary of the method: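 Part of a panel of yeast mutants defective in DNA damage repair or cell cycle regulation. Each strain is grown with compound, and inhibition is calculated relative to solvent-treated cultures.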

[6] = NCI Yeast Anticancer Drug Screen. Data for the mlh1 rad18 strain (AID 175); conditions: S. cerevisiae mlh1 rad18 strain growth inhibition; at 50.0 µM; hits give high values
Summary of the method: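 In this whole-cell yeast screen, a strain with altered DNA damage repair is challenged with compound, and its growth is measured against matched vehicle-treated controls.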

Row | SMILES | growth inhibition [1] | growth inhibition [2] | growth inhibition [3] | growth inhibition [4] | growth inhibition [5] | growth inhibition [6]
1 | N.N.NC(CS)C(=O)[O-].NC(CS)C(=O)[O-].[Pt+4] (stereo unspecified) | 15% | -4% | 3.25% | -21.6% | -12.8% | 15.4%
2 | O=C(COc1ccc(Cl)cc1)Nc1ccc(Cl)cc1C(=O)c1ccccc1 | -15.8% | -8.9% | 17.3% | 18.8% | 1.1% | -18.4%
3 | N#CC(CCN1CCC(Nc2ccccc2)(c2nnnn2C2CCCCC2)CC1)(c1ccccc1)c1ccccc1 | -13.8% | -16.6% | 3.75% | -5.15% | 4.05% | -21.6%
4 | COC(=O)c1ccccc1NC(C)=O | -13.8% | -9.25% | -8.95% | -38.4% | -8.5% | 2.15%
5 | O=C(O)CCc1ccc(NP(=O)(Oc2ccccc2)N(CCCl)CCCl)cc1 (stereo unspecified) | 8.05% | 6.65% | 15.1% | 14.7% | 2.3% | -20.2%
6 | CCCCC(=O)c1cc(OC)cc(OC)c1 | 8.35% | -12.3% | -34.1% | -54% | 22.4% | -10.7%
7 | C[N+](C)(C)CC1CCC/C1=N/O (stereo unspecified) | 44.8% | 13.4% | -0.5% | 9.95% | 26.8% | 34.9%
8 | O=C(O)c1ccccc1N(CCO)CCCl | -11.2% | -10.4% | -31.4% | 21.6% | -14% | -22.8%
9 | CCCCOC(=O)c1ccccc1C(=O)O.[Mn] | -38.7% | -11.8% | -6.15% | -12.6% | -29.6% | -3.3%
10 | COP(=O)(Oc1ccccc1)Oc1ccccc1 | 17.6% | -17.5% | 23.9% | 13.1% | 25.9% | 18.5%
11 | NNc1ccc([N+](=O)[O-])cc1 | 23.9% | 26.3% | 40.9% | -10.3% | 54.9% | 51.6%
12 | O=S(=O)(O)c1ccc(Cl)cc1 | -0.45% | -3.2% | -1.15% | 23.1% | 0.3% | 9.1%
13 | Cn1c(O)c(C=N)c(=O)[nH]c1=O | -4% | 3.35% | -1.65% | -15.7% | -8% | -8.3%
14 | [Au].[NH-]CC[NH-].[NH-]CC[NH-] | 9.45% | -5.5% | -17.4% | -7.05% | -0.55% | -12.5%
15 | C[CH2][Sn]([CH2]C)([S]c1nc(O)cc(=O)[nH]1)[S]c1nc(O)cc(=O)[nH]1 | 32.5% | 41.9% | -18.1% | 7.9% | 21.9% | 25.1%
16 | Cc1ccc(C(O)(c2ccc(C)cc2)c2ccccn2)cc1 | -6.65% | 16.9% | -7% | -13.8% | 9.45% | -35%
17 | COC1=CC2CCC3C(CCC4(C)C(OC(C)=O)CCC34)C2(C)CC1 (stereo unspecified) | 13.2% | 10.8% | 1.2% | 4.1% | -13.3% | -6.8%
18 | CCCCNC(=O)C(Cl)Cl | 20.2% | 5.4% | 8.65% | 2.4% | -14.8% | 13.9%
19 | CN1CCCC(C(=O)c2ccccc2)C1 (stereo unspecified) | 0.45% | -5.1% | -0.3% | -18.9% | -4.95% | 3.75%
20 | CCOC(=O)C(C[Si](C)(C)C)P(=O)(OCC)OCC (stereo unspecified) | -24.6% | -21.9% | -58.4% | -28.6% | -26.7% | -33%
21 | Cc1ccc(NC(=O)/C=C/c2ccc([N+](=O)[O-])cc2)cc1S(=O)(=O)F | -2.05% | 27.9% | 30% | -5.6% | 45% | 15.2%

Row | SMILES | growth inhibition [1] | growth inhibition [2] | growth inhibition [3] | growth inhibition [4] | growth inhibition [5] | growth inhibition [6]
22 | COc1cc(/C=C2\C(O)C3CCN2CC3)cc(OC)c1OC (stereo unspecified) | -9.25% | -2.15% | -5.6% | -8.65% | 9.1% | -6.8%
23 | CC(=O)CC(C)=O.CC(=O)CC(C)=O.CC(=O)CC(C)=O.[La] | 27.8% | 1.35% | 12.2% | 19.1% | -4.6% | 1.15%
24 | CC(=O)Nc1ccc(Cl)cc1 | -20.4% | -7.15% | -18.1% | 1.7% | 9.45% | -1.9%
25 | O=[As](O)(O)Cc1ccccc1 | 3.75% | 2.45% | -9.6% | -16.6% | -2.55% | -22.8%
26 | O=P(O)(O)c1ccccc1 | -10.4% | -3.85% | 8.85% | -18.9% | 2.6% | 4.65%
27 | CN(/N=C/c1ccnc2ccccc12)c1c([N+](=O)[O-])cc([N+](=O)[O-])cc1[N+](=O)[O-] | -0.25% | -4.65% | -18.8% | 18.9% | -10% | -8.4%
28 | [C-]#[O+].[C-]#[O+].[C-]#[O+].[CH3][Sn]([c]1ccccc1)[c]1ccccc1.[W].[c-]1[c-][c-][cH-][c-]1 | 98.2% (active) | 99.3% (active) | 98.5% (active) | 97.5% (active) | 99.3% (active) | 97.5% (active)
29 | c1ccc(-c2cc(-c3ccccc3)c(OOc3c(-c4ccccc4)cc(-c4ccccc4)cc3-c3ccccc3)c(-c3ccccc3)c2)cc1 | -6.7% | -0.7% | -0.95% | -27.9% | -10% | 16.6%
30 | CN1C2CCC1CC(OC(=O)c1cccc(O)c1)C2 (stereo unspecified) | 30.9% | 0.55% | 0.9% | 4.95% | 15.9% | 16.4%
31 | Cn1nc2ccc3nccc(NCCNCCCl)c3c2n1 | 6.95% | -30.8% | -22.1% | 2.7% | -19.2% | -20.8%
32 | CNP1(N(C)C)=NP(NC)(N(C)C)=NP(NC)(N(C)C)=N1 (stereo unspecified) | -13.9% | 12.9% | -10.6% | -6.85% | 6.6% | 10.4%
33 | S=P(N1CCCCC1)(N1CCCCC1)N1CCCCC1 | -6.95% | -6.8% | -3.15% | -17.8% | -4.2% | -7.1%
34 | NC(N)=NC(N)=Nc1ccc(Cl)cc1 | 0.9% | -2.65% | 3.45% | 2.8% | -1.9% | -1.55%
35 | O=c1ccc(=O)[nH][nH]1.[Zn+2] | -18.2% | 5.1% | -4.8% | -7.2% | -4% | -22.1%
36 | Cc1c[nH]cn1.Cc1c[nH]cn1.Cc1c[nH]cn1.Cc1c[nH]cn1.Cc1c[nH]cn1.Cc1c[nH]cn1.N#CS.[Mn+2] | 6.1% | 4.3% | 4.35% | -4.8% | 4.1% | 5.05%
37 | COP1(=S)OCC2OC(n3cc(C)c(=O)[nH]c3=O)CC2O1 (stereo unspecified) | 0.55% | -17.2% | -12.8% | -9.1% | 23.1% | -9.25%
38 | N#CCCO | -7.35% | 5.05% | 0.55% | -6.9% | -3.7% | -6.2%
39 | N[C@@H](Cc1ccc2oc3cc(=O)c4ccccc4c-3nc2c1)C(=O)O | 26% | 32.9% | 10% | 39.2% | 28.8% | 35%
40 | c1ccc(-c2csc3[nH]c4ccccc4[n+]23)cc1 | 19.4% | 5.6% | 8.35% | 5.7% | 5.25% | 6.35%
41 | c1ccc(CCN2CCCCC2)nc1 | 2.55% | -1.8% | -0.15% | -1.1% | 13.3% | -0.85%
